Tested on: Plasmodium falciparum
Test: GSK_TCMDC: Inhibition of Plasmodium falciparum 3D7 in whole red blood cells, using parasite LDH activity as an index of growth. Test compounds present at 2uM
Type: functional

In order of rising Inhibition:
1. Cl.O=S(=O)(c1ccc(OCc2ccc(Cl)cc2)cc1)c1cc2c(c(-c3ccc(F)cc3)c1)CCN(CC1CC1)CC2  84%
2. Cl.c1ccc2ncc(CNCCCCCCCCNCc3cnc4ccccc4c3)cc2c1  88%
3. NC(=O)c1ccsc1NC(=O)CNC(c1ccccc1)c1ccccc1  88%
4. CCOc1cc(C(=O)NCCCN2CCCCC2C)ccc1-c1nc2cc(Cl)ccc2[nH]1 (configuration not stated)  89%
5. Cc1ccc(C(=O)Nc2ccc(C)c(OC3CCN(Cc4ccco4)C3)c2)cc1.O=C(O)C(F)(F)F (configuration not stated)  90%
6. Cc1nc2nc(N)nc(N)c2c(C)c1Cc1cccc(C(N)=O)c1.Cl  91%
7. Cc1ccccc1NC(=O)C1CSCN1C(=O)OCc1ccccc1 (configuration not stated)  91%
8. O=C(NC1CCN(Cc2ccc(Cl)cc2)CC1)c1cn(-c2ccccc2)nc1-c1cccnc1  93%
9. CCc1ccc(O)c(-c2cc(C(=O)Nc3ccc(OC)c(Cl)c3)[nH]n2)c1  93%
10. Cc1cccc(C(=O)Nc2ccnc(N3CCC(N(C)Cc4ccc(C#N)cc4)CC3)c2)c1.O=C(O)C(F)(F)F  94%
11. O=C(NCCc1ccccc1)N(Cc1cccc(-c2ccc(CNCc3ccc4c(c3)OCO4)cc2)c1)C1CCN(Cc2ccccc2)CC1.O=C(O)C(F)(F)F  94%
12. O=C(Nc1ccccc1)Nc1ccc(-n2ccc(C(F)(F)F)n2)cc1  95%
13. CC1(C)N=C(N)N=C(N)N1c1cc(Cl)c(Cl)cc1Cl.Cl  95%
14. Br.CC1(C)NC(N)=NC(=N)N1OCCCOc1ccccc1Cl  96%
15. Cl.Clc1cccnc1N1CCN(c2ncccc2Cl)CC1  97%
16. CCN(C(=O)CSc1cc(C)c2cc(C)cc(C)c2n1)C1CCS(=O)(=O)C1 (configuration not stated)  97%
17. Cl.Nc1nc(N)c2c(ccc3c2ccn3C2CCCCC2)n1  97%
18. COc1cc(OC)c(NC(=O)Nc2ccnc3ccccc23)cc1Cl  97%
19. CNC(=O)NC1=NC(C)(C)N(OCCCOc2cc(Cl)c(Cl)cc2Cl)C(N)=N1  97%
20. CCOC(=O)c1cnc2cc(N3CCCC3)c(Cl)cc2c1OCC  97%
21. COc1ccc(C(=O)Nc2cc(Br)c3c(c2)CNCC3)cc1Br.Cl  97%
22. COCCNc1nc(N2CCC(CNC(=O)c3ccc(-c4ccc(C(=O)N(C)C)cc4C)cc3)CC2)nc2cc(OC)c(OC)cc12  98%
23. CN1CCN(C(C(=O)NCc2cc(Cl)cc(Cl)c2)c2ccc(NC(=O)Nc3ccccc3)cc2)CC1.O=C(O)C(F)(F)F (configuration not stated)  98%
24. Clc1cc(Cl)cc(Nc2ccnc(Nc3cc(Cl)cc(Cl)c3)n2)c1  99%
25. NCCC(=O)Nc1ccc(-c2cnc3[nH]cc(-c4ccc(C(=O)O)cc4)c3c2)cn1.O=C(O)C(F)(F)F  99%
26. COc1ccc2ncc(F)c(CCN3CCC(NCc4cnc5c(c4)NC(=O)CS5)CC3)c2c1.Cl  99%
27. c1ccc2[nH]c(-c3ccc(-c4ccc(CN5CCC(N6CCCCC6)CC5)cc4)s3)nc2c1  99%
28. COc1cc2nc(N(C)C)nc(Nc3ccc4c(cnn4Cc4ccccc4)c3)c2cc1OC  100%
29. C=CCOC(=O)N1CCC(CNCc2cccc(-c3ccc(-c4nc5cccc(C)c5[nH]4)s3)c2)C1.O=C(O)C(F)(F)F (configuration not stated)  100%
30. Cc1cc(N[C@@H](CC(C)C)C(=O)NC2CCCC2)nc(NCCc2ccc(F)cc2)n1.O=C(O)C(F)(F)F  100%
31. CN(C)CCNCc1ccc(-c2ccc(-c3nc4cc(F)ccc4[nH]3)cc2)cc1.O=C(O)C(F)(F)F  100%
32. CCN(CC)CCN(Cc1ccc(-c2ccc(C(F)(F)F)cc2)cc1)C(=O)CN1C(CCc2cccc(F)c2F)=NS(=O)(=O)c2ccccc21  100%
33. CS(=O)(=O)O.FC(F)(F)COc1c(CCNCCCCNCCc2ccc3ccccc3c2OCC(F)(F)F)ccc2ccccc12  100%
34. COc1ccc2nc(C)cc(Nc3ccc(Oc4ccc(Br)c5ccccc45)c(Cl)c3)c2c1  100%
35. CCOC(=O)c1ccc(NC(=O)Nc2ccc(-c3ccc(-c4nc5cccc(C)c5[nH]4)s3)cc2)cc1  100%
36. Cl.N#Cc1ccc2c(c1)CCN(CCC1CCC(NC(=O)/C=C/c3c[nH]c4c(Br)cccc34)CC1)CC2 (configuration not stated)  100%
37. O=C(O)/C=C\C(=O)O.c1cc(CN2CCCCC2)cc(OCCCNc2ccnc3ccccc23)c1  100%

Reference: ChEMBL document CHEMBL1157539, “Thousands of chemical starting points for antimalarial lead identification” (Nature, 2010)
